The list is not random: actives were taken first. Their share in the collection is about 8.8%.
KB-3-1 cytotox – kills parental KB-3-1 adenocarcinoma cells. 400,000 tested, 1.4% active. KB-3-1 viability, CellTiter-Glo ATP luminescence, 72 h. Potency, µM (series often up to 46.1 µM), most hits filed as cytotoxic; also: potency is read from the fitted curve at half-maximal effect; nearly all actives have a fitted effect of over 60% in size
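Parental KB-3-1 viability, qHTS format: 72 h compound exposure, 37 °C; CellTiter-Glo; media-only wells and DMSO plates as controls; concentration-effect fits on corrected data.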
IL1B secr inh – inhibitors of inflammasome signaling (IL-1 beta secretion); AID 743279; activity change, % at 57.5 µM; THP-1 LPS/ATP IL-1B secretion, AlphaLISA, 16 h; active compounds read low; 360,000 tested, 4.7% active; in the data active = activity change below about -50%; inconclusive = mostly about -30% to -49%
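THP-1 cells pretreated 1 hr with compounds (up to 57.5 uM final), then stimulated with LPS (250 ng/mL final) plus ATP (1.25 mM final); secreted IL-1B measured by AlphaLISA after 16 hr, decreased signal indicating inhibition.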
HT1080 IDH1KD tx – kills HT-1080 cells with IDH1 knockdown. HT-1080 IDH1 knockdown viability, ATP luminescence, 48 h. Potency, µM (titrated, usually from 46.1 µM), for inactives: at the highest dose activity, negative = toxicity, most hits filed as cytotoxic. 360,000 tested, 2% active;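 also: potency is read from the fitted curve at half-maximal effect; 0% = DMSO wells and -100% = cell-free medium wells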
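HT-1080-IDH1KD cells (IDH1 knocked down), 750/well in RPMI with 5% FBS, treated with compound 48 h at 37 degrees C. Viability by CellTiter-Glo luminescence, normalised to DMSO and no-cell wells; concentration-response curves classed.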
KB-V1 cytotox – kills drug-selected multidrug resistant KB-V1 cells; KB-V1 MDR cells viability, CellTiter-Glo, 72 h; Potency, µM (highest dose often 46.1 µM), most hits filed as cytotoxic; 400,000 tested, 3.4% active; also: potency is read from the fitted curve at half-maximal effect; nearly all actives have a fitted effect of over 60% in size
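qHTS viability screen in drug-selected KB-V1 MDR cells: 72 h compound treatment at 37 degrees C, ATP luminescence end point.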
HT1080NT lethal – kills 2HG-producing HT-1080-NT fibrosarcoma cells; HT-1080-NT fibrosarcoma viability, CellTiter-Glo ATP luminescence, 48 h; Potency, µM (top dose mostly 46.1 µM), without a hit: at the highest dose activity, negative = less viability, usual class: cytotoxic; AID 686970; 360,000 tested, 1.6% active;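 also: NT is the 2HG producing partner of a matched IDH1 knockdown line; potency is read from the fitted curve at half-maximal effect; 0% = DMSO-treated cells and -100% = media-only wells without cells; nearly all actives have a fitted effect of over 55% in size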
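HT-1080-NT; 750 cells/well; 5% FBS RPMI; 48 h compound, 37 degrees C; CellTiter-Glo luminescence; curve fitting and curve-class assignment.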
Numbers without * were called inactive; i = inactive; ? = inconclusive; . = no result given; [ ] = dose if it differs, or a comment. Unless noted, calls follow the shape of the dose curve; as a rule, active = well fitted curve in the direction sought with a large enough effect; inconclusive = small, poorly fitted or top-dose-only effect, or another doubt; inactive = no such curve, though single readings can be large; an effect the other way counts as inactive or inconclusive. Unless noted, % is scaled to controls: 0 for no effect and ±100 for the full control effect.

SMILES	KB-3-1 cytotox	IL1B secr inh	HT1080 IDH1KD tx	KB-V1 cytotox	HT1080NT lethal
N#CCCN(C(=O)COC(=O)c1ccc(Cl)nc1)c1ccc2c(c1)OCCO2	i	12.7	5.6%	i	-5.1%
CN(C)c1ccc(/C=C/c2ccc3c4ccccc4ccc3[n+]2-c2ccccc2)cc1	0.291µM*	-111.2*	5.8µM*	9.2µM*	11.6µM*
O=C(NC1CCCc2ccccc21)c1ccccc1 (configuration not stated)	i	4.8	-6.9%	i	1.6%
CC(C)Cn1c(=O)c(C(=O)Nc2cnccn2)c(O)c2ccccc21	i	30.9	5.4%	i	0.7%
CCn1c(SCc2ccc(C#N)cc2)nnc1-c1cccc(Cl)c1	i	-73.0*	5.2%[9.24 µM]	?	-4.6%
C=CCn1c(SCC(=O)OCC)nc2cc(C(=O)NCc3ccco3)ccc2c1=O	i	34.0	7.4%	i	10.7%
COc1ccc(CCNC(=O)CSc2cccc3cccnc23)cc1OC	i	-97.8*	0.3%	i	0.3%
COc1ccc(S(=O)(=O)N2CCN(CC(=O)Nc3cc(OC)cc(OC)c3)CC2)cc1	i	-17.6	0.2%	i	-11.2%
Cc1ccc2nc3c(c(N)c2c1)CCN3c1ccccc1	i	-77.4*	-22.5%	?	-25.4%
Cc1ccc2nc(NC(=O)c3ccc(OCC4CCCO4)cc3)sc2c1 (configuration not stated)	?	-109.9*	7.31µM*	?	-22.7%
COC(=O)c1ccc(OCC(O)CN2CCc3cc(OC)c(OC)cc3C2c2ccccc2)cc1 (configuration not stated)	i	-6.6	16.4µM*	i	?
CCn1c(=O)c(C(=O)Nc2ccccc2C)c(O)c2ccccc21	i	15.9	-28.9%	i	4.0%
CC1(C)Cc2nc(NC3CCCCC3)c(C#N)cc2CO1	i	-15.2	-1.1%	i	7.8%
CCc1nnc(NC(=O)c2ccc(S(=O)(=O)N(C)Cc3ccccc3)cc2)o1	?	43.6	-23.7%	3.66µM*	-21.9%
C=CCOc1c(Br)cc(/C=N/n2c(CC)n[nH]c2=S)cc1Br	?	-8.4	-16.6%	?	?
O=C1OC(O)c2cccc3cccc1c23 (configuration not stated)	i	-2.6	0.2%	i	3.1%
CCOC(=O)N1CCC(N(CCN(C)C)C(=S)Nc2ccc(Oc3ccccc3)cc2)CC1	i	-89.1*	13.5%	i	2.3%
CCn1cc(C(=O)NCC(OC)OC)c(=O)c2cc(S(=O)(=O)N3CCC(C)CC3)ccc21	13µM*	-6.5	-1.5%	i	-4.7%
COc1ccc(C(N)c2csc(Nc3cc(Oc4ccccc4)ncn3)n2)cc1 (configuration not stated)	i	-84.9*	?	i	?
O=S(=O)(Nc1ccc2nc(-c3ccc(F)cc3)oc2c1)c1ccccc1	i	.	.	i	.
Cc1ccc(S(=O)(=O)c2nnn(-c3ccc(F)c(Cl)c3)c2N)cc1	i	.	.	i	.
COc1ccc(CN(C(=O)c2nsc(Cl)c2Cl)C(C(=O)NC2CCCC2)c2ccc(C)cc2)cc1 (configuration not stated)	?	-21.5	?	?	-27.2%
O=C(NC1CCCCC1)C(c1cccnc1)N(C(=O)CCl)c1ccccc1Cl (configuration not stated)	10.3µM*	-88.8*	16.4µM*	?	10.3µM*
COc1ccc2cc(C(=O)C3CCCN(C(=O)c4ccnn4C)C3)ccc2c1 (configuration not stated)	i	-29.1	-6.7%	16.4µM*	0.0%
NC(=O)c1ccc(NC(=O)COC(=O)c2ccc(Br)c(S(=O)(=O)N3CCOCC3)c2)cc1	i	-60.2*	0.6%	i	-5.9%
SMILES	KB-3-1 cytotox	IL1B secr inh	HT1080 IDH1KD tx	KB-V1 cytotox	HT1080NT lethal
O=C1CCC(=O)N1Cc1c(Cl)cccc1Cl	i	20.6	21.8%	i	-14.0%
CN(C)c1ccc(/C=C2\c3ccccc3-c3ccc(N(C)C)cc32)cc1	i	.	.	i	.
Cc1ccc(C(NC(=O)NC(C)c2ccccc2)C(Cl)(Cl)Cl)cc1F (configuration not stated)	?	-61.9*	?	20.6µM*	-27.0%
COCCNC(=O)c1cc2c(c(-c3cccc(C#Cc4ccc(OC)c(OC)c4)c3)n1)[C@@H](CCO)N(S(=O)C(C)(C)C)C2 (some centres not stated)	i	-17.7	?	i	?
Cc1c(NC(=O)C(C)N2C(=O)C3CCCCC3C2=O)c(=O)n(-c2ccccc2)n1C (configuration not stated)	i	29.4	12.0%	i	7.6%
COc1ccc(C2CC(=O)c3cnc(N4CCN(Cc5ccccc5)CC4)nc3C2)cc1 (configuration not stated)	i	-9.8	-9.8%	i	-11.3%
O=c1[nH]c(/C=C/c2ccccc2F)nc2ccccc12	4.61µM*	33.8	5.8µM*	2.59µM*	?
COc1ccc(C(=O)/C=C/c2ccc(OC)c(Cn3nnc4ccccc43)c2)cc1	i	?	-27.7%	?	-20.4%
CC1CC(C)CN(c2nc3c(c(=O)[nH]c(=O)n3C)n2CCCSc2nc3ccccc3s2)C1 (configuration not stated)	i	7.1	9.9%	4.11µM*	0.9%
Cc1cccc(Nc2nnc(SCC(=O)Nc3cccnc3Cl)s2)c1	i	-6.2	10.7%	14.6µM*	5.3%
Cc1ccc(S(=O)(=O)N(C(=O)c2ccco2)c2cc3sc(=O)oc3c3ccccc23)cc1	i	6.1	?	?	?
CCOC(=O)/C(=C\c1ccc(N2CCC(c3ccccc3)=N2)cc1)C(C)=O	.	?	0.7%	.	5.4%
CC(C)(C)c1ccc(C(=O)NCc2ccc(Cl)cc2)cc1	i	-4.4	-28.3%	i	-23.3%
COc1ccc(-c2nc(CN3CCN(Cc4ccccc4)CC3)c(C)o2)cc1	i	-7.4	-7.3%	i	-9.0%
C#CC(=O)N(c1ccc(OC)cc1OC)C(C(=O)NC1CCCC1)c1cccs1 (configuration not stated)	i	-102.4*	?	i	0.92µM*
Cc1cccc(C)c1NC(=O)c1cc2c(=O)c3ccccc3oc2nc1C(F)(F)F	i	53.7	-18.3%	2.06µM*	-12.2%
CCN(CC)C(=O)c1sc2c(c1C)c(=O)n(-c1ccc(OC)cc1OC)c(=O)n2CC(=O)Nc1ccccc1	i	.	.	?	.
COc1cccc(NC(=S)N(CCN(C)C)C(C)c2ccco2)c1 (configuration not stated)	i	0.0	10.0%	?	4.4%
OC(COCc1ccccc1)Cn1cnc2ccccc21 (configuration not stated)	i	-1.7	0.2%	16.4µM*	9.4%
Cc1ccc2scc(N3CCCC(C)C3)c(=O)c2c1 (configuration not stated)	i	.	.	i	.
COc1ccc(S(=O)(=O)N2CCOCC2)cc1NC(=O)CCNC(=O)c1ccc(Br)cc1	i	11.2	-23.5%	i	-2.9%
O=S(=O)(Nc1cc2nc3ccccc3nc2n1Cc1ccccc1)c1ccc(Cl)cc1	i	-91.3*	-5.9%	i	?
